Reference: PubChem BioAssay AID1159580 (chemical genetic matrix, 2015)
The whole screen tested about 5,500 compounds, of which about 2,000 (36%) were called active. Another 18% or so got no clear call; they are omitted. No stated cut-off is given here; in the data, active means normalized growth mostly below about 0.91 (no sharp cut-off); inconclusive means no clear call, values can overlap the other calls; inactive means mostly above about 0.92. The list shows a part of the results.

Assay: chemical genetic growth profiling, strain panel (AID 1159580);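 further: tested at 20 µM; growth read once vehicle control cultures reached saturation at 30 °C; 1 = growth at the plate median or of vehicle wells; lower values mean less growth of the strain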
Conditions: growth OD
[1] = S. cerevisiae deletion strains, locus YBR021W, strain FUR4, active compounds read low
[2] = S. cerevisiae deletion strains, locus YBR229C, strain ROT2, active compounds read low
[3] = S. cerevisiae deletion strains, locus YCL029C, strain bik1, active compounds read low
[4] = S. cerevisiae deletion strains, locus YDL035C, strain GPR1, active compounds read low
[5] = S. cerevisiae deletion strains, locus YDL074C, strain BRE1, active compounds read low
[6] = S. cerevisiae deletion strains, locus YDL101C, strain DUN1, active compounds read low
[7] = S. cerevisiae deletion strains, locus YDL185W, strain tfp1, active compounds read low
[8] = S. cerevisiae deletion strains, locus YDL192W, strain arf1, active compounds read low
[9] = S. cerevisiae deletion strains, locus YDR101C, strain arx1, active compounds read low
[10] = S. cerevisiae deletion strains, locus YDR162C, strain NBP2, active compounds read low
[11] = S. cerevisiae deletion strains, locus YDR318W, strain mcm21, active compounds read low
[12] = S. cerevisiae deletion strains, locus YDR388W, active compounds read low
[13] = S. cerevisiae deletion strains, locus YDR502C, strain sam2, active compounds read low
[14] = S. cerevisiae deletion strains, locus YER110C, active compounds read low
[15] = S. cerevisiae deletion strains, locus YER155C, strain BEM2, active compounds read low
[16] = S. cerevisiae deletion strains, locus YER167W, strain BCK2, active compounds read low
[17] = S. cerevisiae deletion strains, locus YGL078C, strain dbp3, active compounds read low
[18] = S. cerevisiae deletion strains, locus YGL086W, strain mad1, active compounds read low
[19] = S. cerevisiae deletion strains, locus YGL248W, strain PDE1, active compounds read low
[20] = S. cerevisiae deletion strains, locus YGR078C, strain PAC10, active compounds read low
[21] = S. cerevisiae deletion strains, locus YGR135W, strain pre9, active compounds read low
[22] = S. cerevisiae deletion strains, locus YGR252W, strain gcn5, active compounds read low
[23] = S. cerevisiae deletion strains, locus YHR079C, strain IRE1 (second series), active compounds read low
[24] = S. cerevisiae deletion strains, locus YHR094C, strain hxt1, active compounds read low
[25] = S. cerevisiae deletion strains, locus YHR129C, strain ARP1, active compounds read low
[26] = S. cerevisiae deletion strains, locus YHR200W, strain rpn10, active compounds read low
[27] = S. cerevisiae deletion strains, locus YIL066C, strain RNR3, active compounds read low
[28] = S. cerevisiae deletion strains, locus YIL073C, strain SPO22, active compounds read low
[29] = S. cerevisiae deletion strains, locus YIL125W, strain kgd1, active compounds read low
[30] = S. cerevisiae deletion strains, locus YIR030C, strain dcg1, active compounds read low
[31] = S. cerevisiae deletion strains, locus YJL095W, strain BCK1, active compounds read low
[32] = S. cerevisiae deletion strains, locus YJL134W, strain LCB3, active compounds read low
[33] = S. cerevisiae deletion strains, locus YJL168C, strain set2, active compounds read low
[34] = S. cerevisiae deletion strains, locus YJL187C, strain SWE1 (second series), active compounds read low
[35] = S. cerevisiae deletion strains, locus YKL009W, strain mrt4, active compounds read low
[36] = S. cerevisiae deletion strains, locus YKL068W, active compounds read low
[37] = S. cerevisiae deletion strains, locus YKL085W, strain MDH1 (second series), active compounds read low
[38] = S. cerevisiae deletion strains, locus YKL085W, strain MDH1, active compounds read low
[39] = S. cerevisiae deletion strains, locus YKL190W, strain CNB1, active compounds read low
[40] = S. cerevisiae deletion strains, locus YKR001C, strain vps1, active compounds read low
[41] = S. cerevisiae deletion strains, locus YLR039C, strain RIC1, active compounds read low
[42] = S. cerevisiae deletion strains, locus YLR058C, strain SHM2, active compounds read low
[43] = S. cerevisiae deletion strains, locus YLR102C, strain apc9, active compounds read low
[44] = S. cerevisiae deletion strains, locus YLR268W, strain sec22, active compounds read low
[45] = S. cerevisiae deletion strains, locus YLR330W, strain CHS5, active compounds read low
[46] = S. cerevisiae deletion strains, locus YLR342W, strain FKS1 (second series), active compounds read low
[47] = S. cerevisiae deletion strains, locus YLR371W, strain rom2, active compounds read low
[48] = S. cerevisiae deletion strains, locus YLR418C, strain cdc73, active compounds read low
[49] = S. cerevisiae deletion strains, locus YML016C, strain PPZ1, active compounds read low
[50] = S. cerevisiae deletion strains, locus YML032C, strain rad52, active compounds read low
[51] = S. cerevisiae deletion strains, locus YML124C, strain tub3, active compounds read low
[52] = S. cerevisiae deletion strains, locus YMR078C, strain ctf18, active compounds read low
[53] = S. cerevisiae deletion strains, locus YMR223W, strain ubp8, active compounds read low
[54] = S. cerevisiae deletion strains, locus YMR307W, strain GAS1, active compounds read low
[55] = S. cerevisiae deletion strains, locus YNL067W, strain RPL9B, active compounds read low
[56] = S. cerevisiae deletion strains, locus YNL153C, strain GIM3, active compounds read low
[57] = S. cerevisiae deletion strains, locus YNL233W, strain BNI4, active compounds read low
[58] = S. cerevisiae deletion strains, locus YNL250W, strain rad50, active compounds read low
[59] = S. cerevisiae deletion strains, locus YNL271C, strain bni1, active compounds read low
[60] = S. cerevisiae deletion strains, locus YNL298W, strain CLA4, active compounds read low
[61] = S. cerevisiae deletion strains, locus YNL307C, strain MCK1, active compounds read low
[62] = S. cerevisiae deletion strains, locus YNR052C, strain pop2, active compounds read low
[63] = S. cerevisiae deletion strains, locus YOL012C, strain htz1
[64] = S. cerevisiae deletion strains, locus YOL147C, strain pex11, active compounds read low
[65] = S. cerevisiae deletion strains, locus YOR061W, strain CKA2, active compounds read low
[66] = S. cerevisiae deletion strains, locus YOR069W, strain VPS5, active compounds read low
[67] = S. cerevisiae deletion strains, locus YOR136W, strain idh2, active compounds read low
[68] = S. cerevisiae deletion strains, locus YOR144C, strain elg1, active compounds read low
[69] = S. cerevisiae deletion strains, locus YOR184W, strain ser1, active compounds read low
[70] = S. cerevisiae deletion strains, locus YOR316C, strain cot1, active compounds read low
[71] = S. cerevisiae deletion strains, locus YPR119W, strain clb2, active compounds read low
[72] = S. cerevisiae deletion strains, locus YPR141C, strain kar3, active compounds read low
[73] = S. cerevisiae deletion strains, locus YPR163C, strain tif3, active compounds read low
[74] = S. cerevisiae deletion strains, locus YPR167C, strain met16, active compounds read low
[75] = S. cerevisiae deletion strains, strain wtn01, active compounds read low
[76] = S. cerevisiae deletion strains, locus YGR229C, strain SMI1, active compounds read low
[77] = S. cerevisiae deletion strains, locus YNL322C, strain KRE1, active compounds read low

Measured: normalized growth

COc1cc2c(cc1O)C(Cc1ccc(O)cc1)N(C)CC2 (stereo unspecified)
inactive: S. cerevisiae deletion strains, locus YAL013W, strain DEP1, active compounds read low 1.01 | [1] 1.02 | [2] 1.02 | [3] 1 | [4] 1.05 | [5] 1.06 | [6] 1.02 | [7] 1.01 | [8] 1.02 | [9] 1.01 | [10] 1.05 | [11] 1.01 | [12] 1.01 | [13] 0.979 | [14] 0.977 | [15] 1.01 | [16] 1.02 | [17] 0.984 | [18] 1.01 | [19] 1.03 | [20] 1.02 | [21] 0.981 | [22] 0.923 | [23] 0.991 | [24] 0.982 | [25] 1.02 | [26] 0.986 | [27] 1.03 | [28] 0.998 | [29] 1.01 | [30] 1 | [31] 1.03 | [32] 1.02 | [33] 0.998 | [34] 1.02 | [35] 1.02 | [36] 0.998 | [37] 1.01 | [38] 1.01 | [39] 1.02 | [40] 1.01 | [41] 1.05 | [42] 1.04 | [43] 0.977 | [44] 1.03 | [45] 1.02 | [46] 1.07 | [47] 1.01 | [48] 1.01 | [49] 1.02 | [50] 1.01 | [51] 0.999 | [52] 0.994 | [53] 0.993 | [54] 1.12 | [55] 1.01 | [56] 1.01 | [57] 1.01 | [58] 1 | [59] 1.01 | [60] 1.01 | [61] 0.994 | [62] 0.982 | [63] 0.669 | [64] 1 | [65] 1.03 | [66] 1.01 | [67] 0.972 | [68] 0.996 | [69] 1.05 | [70] 0.989 | [71] 0.991 | [72] 1.01 | [73] 0.998 | [74] 0.973 | [75] 1.01

O=c1ccn([C@@H]2O[C@H](COP(=O)(O)OP(=O)(O)O)[C@@H](O)[C@H]2O)c(=O)[nH]1
inactive: S. cerevisiae deletion strains, locus YAL040C, strain CLN3, active compounds read low 0.981 | S. cerevisiae deletion strains, locus YCL061C, strain MRC1 (second series), active compounds read low 0.991 | S. cerevisiae deletion strains, locus YDR363W, strain ESC2, active compounds read low 0.981 | S. cerevisiae deletion strains, locus YER002W, strain NOP16, active compounds read low 0.995 | [76] 0.972 | S. cerevisiae deletion strains, locus YJR075W, strain HOC1, active compounds read low 0.976 | [54] 0.985 | [56] 0.983 | S. cerevisiae deletion strains, locus YNL175C, strain NOP13, active compounds read low 0.988 | S. cerevisiae deletion strains, locus YNL197C, strain WHI3, active compounds read low 0.967 | S. cerevisiae deletion strains, locus YNL224C, strain SQS1, active compounds read low 0.992 | [77] 0.971 | S. cerevisiae deletion strains, locus YOR083W, strain WHI5 (second series), active compounds read low 0.992 | S. cerevisiae deletion strains, locus YPL241C, strain CIN2, active compounds read low 1

NC(N)=NCCC[C@@H](NC(=O)[C@@H](N)Cc1ccc(O)cc1)C(=O)O
inactive: [1] 1.01 | [2] 1.01 | [3] 1.01 | [4] 1.02 | [5] 1.01 | [6] 1 | S. cerevisiae deletion strains, locus YDL134C, strain PPH21, active compounds read low 1.01 | [7] 1.01 | [8] 1.01 | [9] 0.996 | S. cerevisiae deletion strains, locus YDR150W, strain NUM1, active compounds read low 1.01 | [10] 1 | [11] 1.01 | [12] 1.01 | [13] 1.02 | S. cerevisiae deletion strains, locus YEL061C, strain CIN8, active compounds read low 1.01 | [14] 1.02 | [15] 1.01 | [16] 1.01 | [17] 1.01 | [18] 1 | [19] 1.01 | [20] 0.996 | [21] 1.01 | [76] 0.997 | [22] 0.99 | S. cerevisiae deletion strains, locus YHR030C, strain SLT2, active compounds read low 1.01 | [23] 1.01 | [24] 1.01 | [25] 1 | [26] 1.01 | [27] 1.01 | [28] 1.03 | [29] 1.01 | [30] 1.01 | [31] 0.996 | [32] 1.01 | [33] 1.01 | [34] 1.01 | S. cerevisiae deletion strains, locus YJR043C, strain POL32, active compounds read low 1.01 | [35] 0.997 | [36] 1.01 | [37] 1.01 | [38] 1.01 | [39] 1.01 | [40] 0.993 | [41] 1.03 | [42] 1.01 | [43] 1.01 | S. cerevisiae deletion strains, locus YLR262C, strain YPT6, active compounds read low 0.992 | [44] 1.01 | [45] 1.01 | [46] 1.02 | [47] 1.01 | [48] 1.02 | [49] 1 | [50] 1.02 | [51] 1.01 | [52] 1.01 | [53] 1.01 | [54] 0.979 | [55] 1.01 | [56] 0.993 | [57] 1.01 | [58] 0.998 | [59] 1.01 | [60] 1.01 | [61] 1.01 | [77] 1.01 | [62] 1.02 | S. cerevisiae deletion strains, locus YOL006C, strain TOP1, active compounds read low 1.03 | [63] 1.88 | [64] 1.01 | [65] 1.01 | [66] 1.01 | [67] 1 | [68] 1.01 | [69] 1.01 | [70] 1.01 | S. cerevisiae deletion strains, locus YPL055C, strain LGE1, active compounds read low 1 | [71] 1.01 | [72] 1.01 | [73] 1.02 | [74] 1.01 | [75] 0.999 | S. cerevisiae strains, strain wild type, active compounds read low 1
